# According to PubChem BioAssay AID504332 (National Center for Advancing Translational Sciences (NCATS), 2011):
# The campaign covered roughly 350,000 compounds. About 31,000 (8.9%) were called active. About 15% were inconclusive and are not listed. Calls come from the whole dose curve; as a rule, active = well fitted inhibition curve with a large enough effect; inconclusive = small, poorly fitted or top-dose-only effect; inactive = no such curve, though single readings can be large or run the other way. The entries come from a sample that favours actives as a whole. A call without a number means that no potency is given here.
# Biological target: Histone-lysine N-methyltransferase EHMT2 (Homo sapiens) (UniProt Q96KQ7)
# Assay: qHTS Assay for Inhibitors of Histone Lysine Methyltransferase G9a; note: nearly all actives have a fitted effect of over 75% in size
# Conditions: G9a H3K9 monomethylation, AlphaScreen, 2 h; series mostly up to 59 µM
# Excerpt: Methylated lysines, on the N-terminal tails of histone proteins serve as epigenetic markers to recruit factors that can then modify local chromatin structure to lead to functional consequences. G9a and other members of the SUV39 family of the SET domain-containing superfamily of histone lysine methyltransferases (HMT) have been identified to specifically methylate Lys9 of histone H3 (H3K9). G9a catalyzes the mono- and di-methylation of H3K9 in mammalian euchromatic regions, where the resulting H3K9me2 is indicative of transcriptional repression. […] The inhibition of G9a will result in transcriptional activation and work synergistically with DNA methyltransferase and histone deacetylase inhibitors, to kill cancer cells. This qHTS assay for identification of G9a inhibitors is a chemiluminescence based AlphaScreen (PerkinElmer). Methylation of biotinylated-histone peptide is measured through specific antibody-based detection, in conjunction with streptavidin-coated donor and anti-IgG antibody-coated acceptor beads. The method is particularly well suited for detection of inhibitors acting by the desired histone peptide competitive mechanism and is applicable to testing other HMTs. Although AlphaScreen has significant advantages with its utility in a variety of epigenetic target assays, the primary screening data provided in this deposition should be used with caution due to the prevalence of screening artifacts. An AlphaScreen counterscreen is highly recommended to be run against any putative actives to eliminate non specific artifacts. Alternatively, one can use other AlphaScreen assays in PubChem to filter out promiscuous hits. Quinn et al. A chemiluminescence-based method for identification of histone lysine methyltransferase inhibitors. Mol Biosyst 6(5): 782-8. 2010. PMID: 20567762 [2] Baell,Holloway. New substructure filters for removal of pan assay interference compounds (PAINS) from screening libraries and for their exclusion in bioassays. J Med Chem. 53(7):2719-40. 2010. PMID: 20131845 NIH Molecular Libraries Probe Production Network [MLPCN] NIH Chemical Genomics Center [NCGC] Structural Genomics Consortium (SGC) NIH Grant: 5U54 MH084681-02
# To each well of a 1,536w plate, 2ul of HMT enzyme (final 20nM) were added, using a nanoliter dispenser. The G9a- and GLP-inhibitor BIX-01294 (CID: 25150857) are used as an intraplate control, with a 16-point titration in duplicate. A Kalypsys pin-tool transferred 23nl of library compound solution in DMSO to each well. Following a 15 min incubation of enzyme with compounds at room temperature, 1ul mixture of b-H3K9 peptide substrate (final 500nM) and SAM cofactor (final 20uM) were added. Reactions were allowed to proceed at room temperature for 2 hours. Methylated b-H3K9 peptide product was detected with 0.5 ug/mL rabbit polyclonal anti-monomethyl histone H3K9 antibody (Abcam Inc., Cambridge, MA) and 20 ug/mL each streptavidin-coated donor and anti-rabbit IgG acceptor AlphaScreen beads. Antibody and beads were added in a 1ul dispense, for a final volume of 4ul, and plates were incubated, protected from the light, for 10 min at room temperature. Microplates were then read on an EnVision multilabel plate reader using the 1,536 plate HTS AlphaScreen aperture (excitation time 80 ms, measurement time 240 ms).
# Potency is the fitted concentration of half-maximal effect.
# Sequence of Histone-lysine N-methyltransferase EHMT2 (Homo sapiens) (Q96KQ7 913-1193 limits assumed): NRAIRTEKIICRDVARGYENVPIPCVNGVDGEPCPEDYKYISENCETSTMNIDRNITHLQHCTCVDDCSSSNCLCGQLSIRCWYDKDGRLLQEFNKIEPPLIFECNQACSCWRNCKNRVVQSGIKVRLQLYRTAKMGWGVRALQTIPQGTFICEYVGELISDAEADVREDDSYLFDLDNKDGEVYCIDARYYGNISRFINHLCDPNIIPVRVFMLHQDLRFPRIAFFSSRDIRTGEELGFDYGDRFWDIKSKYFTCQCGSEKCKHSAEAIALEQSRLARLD
SMILES,Potency,"activity, negative = inhibition"
CC(C)(C)OC(=O)N/N=C/c1cn(-c2ccccc2)nc1-c1cccnc1,inactive,–
Cc1ccc2sc(NNC(=O)c3ccc4c(c3)OCCO4)nc2c1C,10 µM (active),–
CCN(CC(=O)Nc1ccccc1C(F)(F)F)C(=O)CSCc1c(C)noc1C,–,9.18% [at 0.501 µM] (inactive)
O=C(c1cn(-c2ccccc2)nc1-c1cccnc1)N1CCCCC1,inactive,–
Cc1ccccc1-n1c(=O)c2ccccc2n(Cc2ccc(F)cc2)c1=O,inactive,–
Cc1ccc(S(=O)(=O)c2ccc(Oc3ccccc3)cc2)cc1,inactive,–
O=C(Nc1cc2c3c(c1)CC(=O)N3CCC2)c1ccccc1F,–,-28.2% [at 102 µM] (inactive)
CC(C)N1C(=O)C2C(C(=O)NC3CCCCC3)C3C=CC2(O3)C1C(=O)NC1CCCC1 (stereo not drawn),inactive,–
Cc1c(C2=CCN(S(=O)(=O)c3ccc(Cl)cc3)CC2)c2ccccc2n1C,44.7 µM (active),–
CCOc1ccc(C(O)Cn2c(=N)n(CCN3CCCCC3)c3ccccc32)cc1 (stereo not drawn),50.1 µM (active),–
Cc1nnc(SCC(=O)NCc2ccccc2)s1,inactive,–
COc1cccc(CNc2nccn(-c3ccc(OC)c(OC)c3)c2=O)c1,inactive,–
CCOc1ccc(C2C(=O)N(C3CCCCC3)CC(=O)N2CCC2=CCCCC2)cc1OC (stereo not drawn),inactive,–
COc1ccc(CSc2nnnn2-c2ccc(C(=O)O)cc2)cc1,inactive,–
COc1cccc(COC(=O)C2CCN(S(=O)(=O)c3ccc(Cl)cc3)CC2)c1OC,inactive,–
COc1ccc(-c2nnc(SCC(=O)Nc3cccnc3Cl)n2C)cc1,20 µM (active),–
CCN(CC)C(=O)CSc1nc2cc3c(cc2c(=O)n1CCCC(=O)NCc1ccc2c(c1)OCO2)OCO3,inactive,–
CS(=O)(=O)c1sc(C(=O)NC(=S)Nc2ccc(OC(F)(F)F)cc2)c2c1C=CCC2,50.1 µM (active),–
CC(=O)Nc1cccc(NC(=O)CSc2nccn2Cc2ccc3c(c2)OCO3)c1,inactive,–
COC(=O)C1CCN(C(=O)c2cc(=O)[nH]c3ccccc23)CC1,inactive,–
O=C(CSc1nnc(-c2ccco2)n1Cc1ccccc1)NC(=O)NCc1ccco1,inactive,–
CCCN1C2CCCC1CC(NC(=O)NC13CC4CC(CC(C4)C1)C3)C2 (stereo not drawn),–,-2.35% [at 0.501 µM] (inactive)
COc1ccc(CC(=O)Nc2sc(Cc3ccccc3)c(C)c2C(N)=O)cc1,inactive,–
FC(F)(F)c1nc2ccccc2nc1N/N=C/c1ccc(Cl)cc1,inactive,–

SMILES,Potency,"activity, negative = inhibition"
CC1(c2nnc(Cc3ccccc3)o2)CC(c2ccccc2F)=NO1 (stereo not drawn),–,-2.28% [at 2.33 µM] (inactive)
COc1cc([N+](=O)[O-])ccc1NC(=S)N1CCN(c2ccccn2)CC1,44.7 µM (active),–
Fc1ccccc1N=C1Nc2cccc3cccc1c23,inactive,–
O=C(COC(=O)c1ncc(Cl)c(Cl)c1Cl)NNC(=O)c1ccccc1,inactive,–
COc1ccc(CN2CCc3nc(Nc4ccccc4)ncc3C2)c(OC)c1OC,inactive,–
CC(OC(=O)CNS(=O)(=O)/C=C/c1ccccc1)C(=O)Nc1ccc(S(=O)(=O)N2CCCC2)cc1 (stereo not drawn),10 µM (active),–
CC(C)CN(C(=O)CSc1ncnc2sccc12)C1CCS(=O)(=O)C1 (stereo not drawn),–,0.939% [at 12.7 µM] (inactive)
CCOC(=O)c1c(S(=O)(=O)NCC(=O)Nc2ccc(Cl)c(C(F)(F)F)c2)c(C)n(C)c1C,inactive,–
CC1(C)Cc2c(sc3nc(SCC(=O)NCc4ccccc4)n(-c4ccccc4)c(=O)c23)CS1,inactive,–
COc1ccc(Cn2ccc3nc(C)c(C(=O)Nc4ccc(C)c(F)c4)cc3c2=O)cc1,inactive,–
CC(=O)OCCN(CCCn1c(-c2ccncc2)nc2ccccc21)c1nc(-c2ccc(C)cc2)cs1,56.2 µM (active),–
CCN(CC(=O)Nc1c(F)cccc1F)C(=O)CN1c2cccc3cccc(c23)S1(=O)=O,–,5.18% [at 0.501 µM] (inactive)
Cc1cccc(-n2c(SCC(N)=O)nc3c(oc4ccccc43)c2=O)c1,inactive,–
CCN(C(=O)CSc1nc(N)cc(=O)[nH]1)C1CCS(=O)(=O)C1 (stereo not drawn),–,6.8% [at 12.7 µM] (inactive)
COCCNC(=O)C1CCN(S(=O)(=O)c2ccc3c(c2)OCCO3)CC1,–,2.44% [at 0.501 µM] (inactive)
CC(=O)N1CCCc2cc(S(=O)(=O)N3CCC(C(=O)NC4CCCCC4)CC3)ccc21,inactive,–
O=C(Cn1nnc(-c2ccccc2)n1)NC(=O)NC1CCCC1,inactive,–
O=C(Nc1nnc(S(=O)(=O)N2CCOCC2)s1)c1cccc(Br)c1,inactive,–
COc1cc2c(cc1OC)C(COc1ccc(F)cc1)N(C(=O)c1ccccc1F)CC2 (stereo not drawn),inactive,–
CCc1ccc(OCC2c3cc(OC)c(OC)cc3CCN2C(C)=O)cc1 (stereo not drawn),inactive,–
O=C1CCCC(O)=C1C=NCCc1ccccc1,inactive,–
Cc1ccc(Cl)c(OCC(=O)N(C)CC(=O)Nc2ccc(N3CCOCC3)cc2)c1,–,10.6% [at 0.501 µM] (inactive)
COc1cc(/C=N/O)ccc1OCc1ccc([N+](=O)[O-])cc1,inactive,–
CC1CCCN(Cc2c(O)ccc3c(=O)c(Oc4ccc(C(C)(C)C)cc4)c(C(F)(F)F)oc23)C1 (stereo not drawn),inactive,–

SMILES,Potency,"activity, negative = inhibition"
COc1ccc(-c2nc3c4ccccc4n(CC(=O)Nc4ccc(C(C)=O)cc4)c(=O)n3n2)cc1,inactive,–
Cc1ccc(CCN2CC(C(=O)O)CC2=O)cc1 (stereo not drawn),inactive,–
Cc1cccc(N2CCN(Cc3c(C)n(C)n(-c4ccccc4)c3=O)CC2)c1C,–,11.6% [at 12.7 µM] (inactive)
Cc1cccc(N2CCN(C(C)C(=O)N3CCc4ccccc43)CC2)c1C (stereo not drawn),inactive,–
Cc1ccc(OCC(=O)NC(C)c2ccccc2)cc1C (stereo not drawn),–,15.5% [at 102 µM] (inactive)
CC(C)OC(=O)C(C#N)c1nc2ccccc2nc1N1CCN(Cc2ccccc2)CC1 (stereo not drawn),inactive,–
Cc1ccnc(-n2sc3ccccc3c2=O)n1,1 µM (active),–
CN(C(=O)C1CCN(c2ncnc3c2nc2n3CCCCC2)CC1)C1CCCCC1,inactive,–
COc1ccc2[nH]cc(CCN3C(=O)c4ccc(C(=O)O)cc4C3=O)c2c1,–,8.52% [at 102 µM] (inactive)
CC(=O)c1c(-c2ccccc2)c2ccccc2[nH]c1=O,inactive,–
Cc1ccc(NC(=O)C(=O)NCc2ccco2)c(C)c1,–,-4.41% [at 102 µM] (inactive)
CCN(CC)CC(=O)c1c[nH]c2ccc(OC)cc12,inactive,–
CC(NC(=O)c1ccccc1SCC(=O)N1CCCC1)c1ccccc1 (stereo not drawn),inactive,–
Cc1ccc(C)c(Nc2nnc(-c3ccc(C)c(S(=O)(=O)N4CCCCC4)c3)c3ccccc23)c1,inactive,–
CC1CCCN(C(=O)c2ccc3c(c2)C(=O)N(CCC2=CCCCC2)C3=O)C1 (stereo not drawn),39.8 µM (active),–
O=S(=O)(c1ccccc1)c1nc(Cc2ccccc2)oc1N1CCOCC1,7.08 µM (active),–
COc1ccc(CCNC(=O)CCCn2c(=O)c3ccccc3n(Cc3ccc(F)cc3Cl)c2=O)cc1OC,inactive,–
Cc1cccc(Cn2c(SCc3ccc(C(=O)N4CCC(C)CC4)cc3)nc3ccncc32)c1,inactive,–
COC(=O)c1c(NC(=O)CCCOc2ccccc2)sc2c1CCC(C)C2 (stereo not drawn),inactive,–
CCC(CC)c1nnc(NC(=O)C2=COCCO2)s1,39.8 µM (active),–
COc1cccc(NC(=O)CN2CCN(CC(=O)Nc3ccccc3Cl)CC2)c1,35.5 µM (active),–
CCNC(=S)N(CCN(CC)CC)Cc1cc2cc3c(cc2[nH]c1=O)OCO3,inactive,–
CCOC(=O)c1ccc(CSc2nnc3cc(C)c4ccccc4n23)cc1,inactive,–
O=c1oc2c(CN3CCCCC3)c(O)ccc2c2c1CCCCC2,inactive,–

SMILES,Potency,"activity, negative = inhibition"
Cc1ccc(N(CC(=O)NCC2CCCO2)C(=O)CNS(=O)(=O)c2ccc(Cl)cc2)cc1 (stereo not drawn),1 µM (active),–
O=C(NCc1ccccc1)C(c1cccnc1)N(C(=O)c1csnn1)c1ccc(F)cc1 (stereo not drawn),–,22.8% [at 102 µM] (inactive)
CCOC(=O)c1c(-c2ccc(-c3ccccc3)cc2)csc1NC(=O)CCC(=O)O,inactive,–
CC(C)CC(=O)N1CCN(Cc2cccc(Cl)c2)CC1,22.4 µM (active),–
O=C(CCN1C(=O)C2CCCCC2C1=O)Nc1ccc(OC(F)F)cc1 (stereo not drawn),–,-6.31% [at 102 µM] (inactive)
CCOC(=O)c1c(NC(=S)Nc2ccccc2)sc2c1CCN(C)C2,44.7 µM (active),–
O=C(CN1C(=O)NC2(CCOc3ccccc32)C1=O)NCc1ccc(F)cc1 (stereo not drawn),–,28.5% [at 12.7 µM] (inactive)
COc1ccc(Cl)cc1NC(=O)CSc1nc(=O)[nH]c2c1CCCC2,inactive,–
COc1ccc(CC(=O)NCC(=O)N/N=C/c2cc(Br)ccc2OC)cc1,inactive,–
COc1cccc(C(=O)Nc2ccc3nc4n(c(=O)c3c2)CCCCC4)c1,inactive,–
CN1C(=O)/C(=C\c2cc(Br)cs2)c2ccccc21,10 µM (active),–
Cc1cccc(C)c1NC(=O)CSc1nc2c([nH]1)c(=O)n(C)c(=O)n2C,inactive,–
Cc1ccc(Cn2cc(CCC(=O)NCc3ccc(OC(C)C)cc3)c3ccccc32)cc1,inactive,–
COc1ccccc1C(=O)NC(=O)COC(=O)C1CC1,inactive,–
O=C(NNS(=O)(=O)c1ccc(F)cc1)c1cnccn1,10 µM (active),–
CCc1ccc(NC(=O)CSc2nc3c([nH]c4ccccc43)c(=O)n2-c2cccc(OC)c2)cc1,inactive,–
CCc1nnc(NS(=O)(=O)c2ccc(NC(=S)NC(=O)/C=C/c3cccs3)cc2)s1,44.7 µM (active),–
CC(C(=O)Nc1ccc(S(=O)(=O)N2CCCC2)cc1)N(C)Cc1ccc(F)cc1 (stereo not drawn),–,2.24% [at 2.33 µM] (inactive)
CCOc1cc(C(=O)O)ccc1OCCOc1ccccc1,inactive,–
CC(C)(C)C(=O)NCCCNc1ccc([N+](=O)[O-])cc1,inactive,–
Cc1cccc(Cn2c(CN3CCC(C(=O)NCc4ccccc4Cl)CC3)cc3ccccc32)c1,inactive,–
